Laboratory results taken from the supplement of paper PMC11732987, “Enantioselective OTUD7B fragment discovery through chemoproteomics screening and high-throughput optimisation” (Communications Chemistry, 2025).
Values without a mark were called inactive.

Assays:
Experiment in all cases: log2 ratio of Biotin-Ahx-Ub-VS probe labelling (fragment/DMSO); higher = less target engagement (more negative = stronger competition), active = hit call of the paper (q ≤ 0.05, log2 ratio ≤ -1)
Conditions in all cases: compound concentration: 200 uM; treatment time: 3 h
USP19 = target: T1, USP19 (UniProt O94966)
T1 sequence (whole entry): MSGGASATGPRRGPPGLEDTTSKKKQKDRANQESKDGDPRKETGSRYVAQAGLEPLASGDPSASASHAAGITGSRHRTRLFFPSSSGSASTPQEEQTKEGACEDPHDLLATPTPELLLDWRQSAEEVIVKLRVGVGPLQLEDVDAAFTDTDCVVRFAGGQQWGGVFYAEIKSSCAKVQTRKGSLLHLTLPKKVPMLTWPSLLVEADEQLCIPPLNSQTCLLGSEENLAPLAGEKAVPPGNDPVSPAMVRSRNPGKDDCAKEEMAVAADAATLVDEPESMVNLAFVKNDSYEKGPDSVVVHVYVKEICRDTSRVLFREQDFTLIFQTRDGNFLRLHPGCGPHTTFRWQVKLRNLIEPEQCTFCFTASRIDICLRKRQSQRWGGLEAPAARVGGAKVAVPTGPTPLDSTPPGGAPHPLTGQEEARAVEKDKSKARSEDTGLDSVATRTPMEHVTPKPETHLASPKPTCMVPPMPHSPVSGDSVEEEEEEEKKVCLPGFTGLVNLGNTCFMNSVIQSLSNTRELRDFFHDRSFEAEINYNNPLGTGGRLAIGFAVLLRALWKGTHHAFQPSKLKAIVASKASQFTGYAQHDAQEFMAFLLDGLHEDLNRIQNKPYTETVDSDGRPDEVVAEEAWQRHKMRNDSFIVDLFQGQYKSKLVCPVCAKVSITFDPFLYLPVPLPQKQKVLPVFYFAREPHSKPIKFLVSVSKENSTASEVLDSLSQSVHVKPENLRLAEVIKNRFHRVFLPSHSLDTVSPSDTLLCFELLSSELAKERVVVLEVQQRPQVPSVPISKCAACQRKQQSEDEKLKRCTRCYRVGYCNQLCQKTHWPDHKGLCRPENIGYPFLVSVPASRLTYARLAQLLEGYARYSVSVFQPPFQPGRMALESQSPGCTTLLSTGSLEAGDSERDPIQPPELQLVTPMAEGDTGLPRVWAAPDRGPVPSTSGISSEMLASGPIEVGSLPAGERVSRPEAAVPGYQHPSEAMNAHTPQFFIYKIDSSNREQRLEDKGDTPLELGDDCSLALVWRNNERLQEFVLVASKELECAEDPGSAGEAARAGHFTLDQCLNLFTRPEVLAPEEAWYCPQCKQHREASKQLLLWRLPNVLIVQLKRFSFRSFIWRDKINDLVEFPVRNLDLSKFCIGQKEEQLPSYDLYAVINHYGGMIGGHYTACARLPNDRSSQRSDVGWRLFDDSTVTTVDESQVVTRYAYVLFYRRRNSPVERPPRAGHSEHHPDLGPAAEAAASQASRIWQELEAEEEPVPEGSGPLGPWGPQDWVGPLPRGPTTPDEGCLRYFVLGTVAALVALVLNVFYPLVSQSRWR
In short: (§1)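 HEK293T lysate, 495 µg per sample in Tris/CHAPS/IGEPAL buffer with protease inhibitors, was treated in triplicate with fragment at 200 µM or vehicle for 3 h and then with Biotin-Ahx-Ub-VS at 0.5 µM final for 1 h. Labelled DUBs were NeutrAvidin-enriched, digested with LysC and trypsin, and run by diaPASEF LC-MS/MS. Spectronaut label-free quantities were global-median-normalised, and values are average log2 fragment/vehicle ratios by unpaired t-test on proteins with ≥2 unique peptides.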

USP24 = USP24 (UniProt Q9UPU5)
USP24, sequence (Q9UPU5 whole entry): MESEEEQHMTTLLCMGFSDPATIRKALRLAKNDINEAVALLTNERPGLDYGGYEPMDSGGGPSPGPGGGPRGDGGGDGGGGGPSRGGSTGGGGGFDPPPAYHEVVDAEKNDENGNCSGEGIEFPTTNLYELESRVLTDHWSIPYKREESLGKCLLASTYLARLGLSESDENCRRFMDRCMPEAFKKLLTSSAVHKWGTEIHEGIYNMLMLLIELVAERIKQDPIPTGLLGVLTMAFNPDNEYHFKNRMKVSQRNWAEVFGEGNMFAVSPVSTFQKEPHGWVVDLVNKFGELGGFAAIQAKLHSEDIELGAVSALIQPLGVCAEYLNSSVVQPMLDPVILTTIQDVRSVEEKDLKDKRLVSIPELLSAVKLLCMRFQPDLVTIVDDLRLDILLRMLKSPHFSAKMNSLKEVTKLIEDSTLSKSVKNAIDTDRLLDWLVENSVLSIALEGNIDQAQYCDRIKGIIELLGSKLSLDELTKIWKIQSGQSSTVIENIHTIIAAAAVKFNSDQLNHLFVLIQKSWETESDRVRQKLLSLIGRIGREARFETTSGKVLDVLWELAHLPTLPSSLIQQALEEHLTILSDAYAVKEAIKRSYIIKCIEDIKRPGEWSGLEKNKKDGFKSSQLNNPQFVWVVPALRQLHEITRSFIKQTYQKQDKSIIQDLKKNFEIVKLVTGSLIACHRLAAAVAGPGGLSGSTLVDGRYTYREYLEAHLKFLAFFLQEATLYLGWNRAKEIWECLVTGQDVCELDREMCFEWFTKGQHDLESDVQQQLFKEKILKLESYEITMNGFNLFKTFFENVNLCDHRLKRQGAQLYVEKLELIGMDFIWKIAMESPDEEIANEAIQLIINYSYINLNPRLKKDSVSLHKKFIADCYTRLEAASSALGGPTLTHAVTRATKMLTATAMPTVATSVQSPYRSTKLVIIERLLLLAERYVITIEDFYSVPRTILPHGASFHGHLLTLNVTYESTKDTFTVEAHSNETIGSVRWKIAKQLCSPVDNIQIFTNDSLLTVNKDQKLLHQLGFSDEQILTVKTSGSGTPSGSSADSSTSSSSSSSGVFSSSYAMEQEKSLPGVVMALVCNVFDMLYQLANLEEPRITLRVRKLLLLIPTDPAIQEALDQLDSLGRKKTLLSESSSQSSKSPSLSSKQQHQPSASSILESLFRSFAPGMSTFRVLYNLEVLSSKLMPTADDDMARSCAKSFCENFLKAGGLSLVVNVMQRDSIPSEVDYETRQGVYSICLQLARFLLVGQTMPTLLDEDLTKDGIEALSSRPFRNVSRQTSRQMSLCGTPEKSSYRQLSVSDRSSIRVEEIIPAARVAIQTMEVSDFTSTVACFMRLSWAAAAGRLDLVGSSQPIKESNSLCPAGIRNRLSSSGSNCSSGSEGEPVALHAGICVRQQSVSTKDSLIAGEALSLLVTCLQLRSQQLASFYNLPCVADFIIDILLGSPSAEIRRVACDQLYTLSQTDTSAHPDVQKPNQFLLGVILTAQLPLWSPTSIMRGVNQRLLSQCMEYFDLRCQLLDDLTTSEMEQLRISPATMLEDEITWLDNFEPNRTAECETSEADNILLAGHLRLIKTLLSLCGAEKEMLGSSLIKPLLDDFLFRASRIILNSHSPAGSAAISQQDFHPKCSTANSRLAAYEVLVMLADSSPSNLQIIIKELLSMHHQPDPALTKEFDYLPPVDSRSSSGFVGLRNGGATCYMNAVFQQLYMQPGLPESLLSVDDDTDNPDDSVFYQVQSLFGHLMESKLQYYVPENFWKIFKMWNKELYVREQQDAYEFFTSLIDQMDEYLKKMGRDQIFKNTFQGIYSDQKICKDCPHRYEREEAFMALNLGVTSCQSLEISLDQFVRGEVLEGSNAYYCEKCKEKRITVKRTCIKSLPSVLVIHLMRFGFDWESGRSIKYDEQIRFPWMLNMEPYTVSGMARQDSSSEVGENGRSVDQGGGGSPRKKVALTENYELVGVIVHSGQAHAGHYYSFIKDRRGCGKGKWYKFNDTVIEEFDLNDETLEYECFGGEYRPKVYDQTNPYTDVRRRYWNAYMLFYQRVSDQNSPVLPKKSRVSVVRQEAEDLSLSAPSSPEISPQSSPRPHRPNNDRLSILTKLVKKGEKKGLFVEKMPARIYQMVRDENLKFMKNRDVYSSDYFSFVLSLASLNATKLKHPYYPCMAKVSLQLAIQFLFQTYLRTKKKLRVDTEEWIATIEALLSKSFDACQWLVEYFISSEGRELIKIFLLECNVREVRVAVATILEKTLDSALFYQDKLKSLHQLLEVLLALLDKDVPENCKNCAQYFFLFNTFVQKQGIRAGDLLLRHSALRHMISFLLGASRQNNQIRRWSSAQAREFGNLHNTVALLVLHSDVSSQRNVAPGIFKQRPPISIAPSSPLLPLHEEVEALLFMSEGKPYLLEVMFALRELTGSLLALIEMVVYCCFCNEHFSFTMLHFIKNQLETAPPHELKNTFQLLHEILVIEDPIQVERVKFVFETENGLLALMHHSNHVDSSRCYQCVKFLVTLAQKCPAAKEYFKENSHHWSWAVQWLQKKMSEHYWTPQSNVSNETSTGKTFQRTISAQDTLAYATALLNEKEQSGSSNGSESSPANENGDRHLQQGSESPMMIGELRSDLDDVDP
In short: as §1

USP25 = target: T2, USP25 (UniProt Q9UHP3)
T2 sequence (whole entry): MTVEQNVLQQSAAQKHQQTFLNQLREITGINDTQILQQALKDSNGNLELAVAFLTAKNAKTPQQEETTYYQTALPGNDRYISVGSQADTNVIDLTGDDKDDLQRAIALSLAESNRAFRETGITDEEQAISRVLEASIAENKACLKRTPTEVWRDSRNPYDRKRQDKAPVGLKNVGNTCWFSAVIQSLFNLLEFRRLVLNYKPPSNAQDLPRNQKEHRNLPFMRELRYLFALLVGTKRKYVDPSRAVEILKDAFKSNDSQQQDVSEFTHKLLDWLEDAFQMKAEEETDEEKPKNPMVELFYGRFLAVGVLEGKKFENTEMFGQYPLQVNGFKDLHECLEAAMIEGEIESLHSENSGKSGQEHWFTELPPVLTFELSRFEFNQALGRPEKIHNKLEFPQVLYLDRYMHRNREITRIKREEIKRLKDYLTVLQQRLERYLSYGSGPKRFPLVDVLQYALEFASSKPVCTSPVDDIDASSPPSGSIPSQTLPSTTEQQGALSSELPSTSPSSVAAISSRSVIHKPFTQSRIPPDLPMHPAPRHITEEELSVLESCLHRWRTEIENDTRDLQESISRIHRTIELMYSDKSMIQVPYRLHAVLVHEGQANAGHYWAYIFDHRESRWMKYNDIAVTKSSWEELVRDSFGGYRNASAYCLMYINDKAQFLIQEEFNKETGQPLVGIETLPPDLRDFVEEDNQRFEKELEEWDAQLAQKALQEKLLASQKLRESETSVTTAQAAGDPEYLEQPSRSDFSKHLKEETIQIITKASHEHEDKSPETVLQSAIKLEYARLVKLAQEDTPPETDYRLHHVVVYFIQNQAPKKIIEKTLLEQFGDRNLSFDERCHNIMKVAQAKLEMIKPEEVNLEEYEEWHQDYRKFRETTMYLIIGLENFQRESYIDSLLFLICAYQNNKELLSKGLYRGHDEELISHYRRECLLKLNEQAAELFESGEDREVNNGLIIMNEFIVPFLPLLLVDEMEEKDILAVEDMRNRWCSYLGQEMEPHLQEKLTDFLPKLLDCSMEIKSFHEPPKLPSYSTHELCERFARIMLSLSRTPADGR
In short: as §1

USP28 = target: T3, USP28 (UniProt Q96RU2)
T3 sequence (whole entry): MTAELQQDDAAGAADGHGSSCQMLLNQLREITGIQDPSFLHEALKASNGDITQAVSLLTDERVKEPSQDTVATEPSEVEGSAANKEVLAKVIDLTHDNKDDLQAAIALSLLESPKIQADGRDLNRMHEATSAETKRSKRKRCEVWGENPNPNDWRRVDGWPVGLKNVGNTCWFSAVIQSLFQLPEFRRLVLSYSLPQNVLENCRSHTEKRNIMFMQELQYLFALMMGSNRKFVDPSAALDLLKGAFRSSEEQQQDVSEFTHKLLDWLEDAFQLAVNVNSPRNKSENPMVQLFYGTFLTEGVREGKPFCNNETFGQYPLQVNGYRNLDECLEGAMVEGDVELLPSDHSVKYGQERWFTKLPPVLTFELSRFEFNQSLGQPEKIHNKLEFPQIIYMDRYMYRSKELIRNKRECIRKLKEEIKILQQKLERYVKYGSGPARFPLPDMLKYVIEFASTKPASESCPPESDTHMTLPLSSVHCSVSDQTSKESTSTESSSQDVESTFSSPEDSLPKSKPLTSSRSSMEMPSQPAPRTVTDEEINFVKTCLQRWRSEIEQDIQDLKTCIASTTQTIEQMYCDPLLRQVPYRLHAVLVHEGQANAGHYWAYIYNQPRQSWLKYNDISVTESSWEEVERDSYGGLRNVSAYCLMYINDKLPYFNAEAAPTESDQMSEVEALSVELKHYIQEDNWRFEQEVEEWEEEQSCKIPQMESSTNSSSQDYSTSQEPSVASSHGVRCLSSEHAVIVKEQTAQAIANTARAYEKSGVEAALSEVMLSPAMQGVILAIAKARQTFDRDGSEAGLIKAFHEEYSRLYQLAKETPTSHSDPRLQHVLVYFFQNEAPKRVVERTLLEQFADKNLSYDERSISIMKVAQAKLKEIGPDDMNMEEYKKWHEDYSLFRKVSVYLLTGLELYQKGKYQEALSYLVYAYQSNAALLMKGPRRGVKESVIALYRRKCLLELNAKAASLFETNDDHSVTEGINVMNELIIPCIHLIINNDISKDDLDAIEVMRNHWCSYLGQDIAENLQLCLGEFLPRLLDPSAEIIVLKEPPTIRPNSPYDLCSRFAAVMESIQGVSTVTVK
In short: as §1

Cc1ccc(C)c(NC(=O)CCl)c1
log2 ratio of Biotin-Ahx-Ub-VS probe labelling (USP19): -0.203
log2 ratio of Biotin-Ahx-Ub-VS probe labelling (USP24): -0.729
log2 ratio of Biotin-Ahx-Ub-VS probe labelling (USP25): -1.41 (active)
log2 ratio of Biotin-Ahx-Ub-VS probe labelling (USP28): -1.56 (active)
